Inhibition data for 63 compounds are collected here from ChEMBL document CHEMBL1157539, “Thousands of chemical starting points for antimalarial lead identification” (Nature, 2010).

For orientation: Inhibition means the share of the control response that was lost under treatment. Read a low Inhibition as little suppression.

Holding throughout (format): functional
For assay [1], the system named is Plasmodium falciparum. Nature of the assay: GSK_TCMDC: Inhibition of Plasmodium falciparum 3D7 in whole red blood cells, using parasite LDH activity as an index of growth. Test compounds present at 2uM.
The test system of assay [2] is Plasmodium falciparum. The assay is described as follows: GSK_TCMDC: Inhibition of Plasmodium falciparum Dd2 in whole red blood cells, using parasite LDH activity as an index of growth. Test compounds present at 2uM.
Assay [3] has as its system HepG2. The assay is described as follows: GSK_TCMDC: Percent inhibition of human HepG2 cell line. Test compounds present at 10uM.

As to `COc1ccc2nc(C)cc(Nc3ccc(Oc4ccc5ccccc5c4)c(Cl)c3)c2c1`, the Inhibition in assay [1] is given as 100%; in assay [2], 99%; in assay [3], 40%.
Turning to `O=C(O)C(F)(F)F.c1cc(CNC2CCN(CC3CCCCC3)CC2)cc(-n2ccnc2)c1`, the Inhibition in assay [1] amounted to 100%; in assay [2] it was 97%; in assay [3], 3%.
For `COc1ccc2nc3cc(Cl)ccc3c(NCCN3CCN(C)CC3)c2c1.Cl`, the Inhibition in assay [1] is given as 100%; in assay [2], 99%; in assay [3] it was 29%.
On to `N#Cc1ccc(-c2nc(CO)c(C(=O)NCCCCN3CCC(c4ccc5c(c4OCC(N)=O)CCCC5)CC3)s2)cc1`, for which the Inhibition in assay [1] is recorded as 92%; in assay [2] it was 0%; in assay [3] it was 9%.
With `COc1ccc(-c2ccc(NC(=O)c3cccc(F)c3)cc2)cc1CN1CCCN(C)CC1.O=C(O)C(F)(F)F`, the Inhibition is listed as 100% in assay [1], 49% in assay [2] and 32% in assay [3].
As for `CNCCCNc1ccnc2cc(Cl)ccc12`, the Inhibition in assay [1] is 100%; in assay [2] it was 25%; in assay [3], 11%.
The matching figures for `CN(C)CCOc1cc(NC(=O)/C=C/c2cccc3ccccc23)ccc1I`: 98%, 7% and 55%.
Regarding `CCC[C@@H]([C@@H](CC1CCCCC1)C(=O)NC(C(=O)Nc1nccs1)C(CC)c1ccccc1)N(O)C=O` (some centres undefined), the Inhibition in assay [1] amounted to 89%; in assay [2], 19%; in assay [3], 50%.
For `COc1ccc2nccc([C@@H](O)CN3CCC(NCc4cc5ccccc5o4)CC3)c2c1.O=C(O)C(=O)O`, the Inhibition in assay [1] turned out to be 96%; in assay [2], 72%; in assay [3] it was 17%.
As for `O=C(Nc1ccc(-c2ccc(-c3nc4ccccc4[nH]3)s2)cc1)Nc1ccc(Cl)c(Cl)c1`, the Inhibition in assay [1] is given as 100%; in assay [2], 99%; in assay [3], 89%.
On to `COc1ccc(CN2CCC(Oc3cccc(NC(=O)c4ccc(C(F)(F)F)cc4)c3)CC2)cc1.O=C(O)C(F)(F)F`, for which the Inhibition is listed as 95% in assay [1], 20% in assay [2] and 35% in assay [3].
Regarding `O=C(Nc1cccc(Cl)c1)N(CCCn1ccnc1)Cc1csc(-c2ccc(CNCc3ccccc3)cc2)n1.O=C(O)C(F)(F)F`, the Inhibition in assay [1] is given as 100%; in assay [2] it was 45%; in assay [3] it was 11%.
As to `FC(F)c1nc2ccccc2n1-c1nc(N2CCOCC2)nc(N2CCOCC2)n1` [ZSTK-474], the values for the Inhibition in assay [1], in assay [2] and in assay [3] were 99%, 99% and 47%, respectively.
Consider `Cn1cc(-c2ccnc3[nH]c(-c4cccc(CNC5CCC(O)CC5)c4)cc23)cn1.O=C(O)C(F)(F)F` (centres undefined), for which the Inhibition in assay [1] was found to be 95%; in assay [2] it was 82%; in assay [3] it was 48%.
In the case of `Cc1cccc(C)c1OC(=O)CSc1nnc(-c2ccccc2O)o1`, the Inhibition in assay [1] was 97%; in assay [2], 0%; in assay [3] it was 11%.
On to `O=C(Nc1ccc(C(F)(F)F)cc1)Nc1cccc([N+](=O)[O-])c1`, for which the Inhibition came out at 100% in assay [1], 98% in assay [2] and 20% in assay [3].
The matching figures for `Cl.Nc1nc(Nc2ccc(Cl)cc2)nc2ccccc12`: 100%, 21% and 6%.
Turning to `Cc1cc(C2CCN(CCCCNC(=O)c3ccc(-c4ccc(C(F)(F)F)cc4)cc3)CC2)c(C)cc1OCC(N)=O`, the values for the Inhibition in assay [1], in assay [2] and in assay [3] were 91%, 44% and 34%, respectively.
`Cn1c(N=C2NC3(c4ccccn4)NC(=Nc4nc5ccccc5n4C)NC3(c3ccccn3)N2)nc2ccccc21.O=C(O)C(F)(F)F` (centres undefined): the Inhibition in assay [1] turned out to be 99%; in assay [2] it was 44%; in assay [3], 12%.
Take `OCc1ccc(-c2cncc(Nc3cccc(Cl)c3)c2)cc1`: the Inhibition in assay [1] is given as 95%; in assay [2] it was 100%; in assay [3], 4%.
With `CC(Oc1ccc(Cl)cc1Cl)c1nc(-c2ccc(NC(=O)c3ccco3)cc2)no1` (centres undefined), the Inhibition is 92% in assay [1], 82% in assay [2] and 7% in assay [3].
Take `COc1ccccc1N1CCN(CCCCNC(=O)c2ccc(NC(=O)c3ccc4ccccc4c3)cc2)CC1`: the Inhibition is recorded as 97% in assay [1], 18% in assay [2] and 16% in assay [3].
For `Cc1cccc2c1NC(=O)/C2=N/NC(=S)N(C)C`, in that order: 96%, 59% and 48%.
With `COc1ccc(-c2c(C(F)(F)F)nn(C)c2NC(=O)Nc2ccc(F)cc2F)cc1`, the Inhibition in assay [1] turned out to be 100%; in assay [2], 99%; in assay [3] it was 8%.
For the compound `O=c1cc(NCCCNC2CCc3ccc(Cl)cc32)[nH]c2ccccc12` (centres undefined), the results for the Inhibition in assay [1], in assay [2] and in assay [3] were 92%, 39% and 0%, respectively.
Consider `Cc1ccc(NC(=O)c2cccc(CN3CCCN(CC4CCCCC4)CC3)c2)cc1F.O=C(O)C(F)(F)F`, for which the Inhibition in assay [1] is recorded as 85%; in assay [2], 42%; in assay [3], 22%.
Consider `O=C(O)C(F)(F)F.c1cc(CN2CCC(CCN3CCCCC3)CC2)cc(-c2csc(-c3nc4ccccc4[nH]3)c2)c1`, for which the Inhibition came out at 99% in assay [1], 99% in assay [2] and 89% in assay [3].
Take `Cc1ccc2nc(C)n(C3CCN(C(=O)Cc4ccccc4C)CC3)c2c1`: the Inhibition in assay [1] is 100%; in assay [2], 100%; in assay [3], 2%.
Regarding `COc1ccc(C2CC(c3ccccc3O)=NN2C(=O)c2ccco2)cc1OC` (centres undefined), the Inhibition was 96% in assay [1], 68% in assay [2] and 11% in assay [3].
As to `CC(C)c1ccc(CN2CCC(NC(=O)c3ccc(-c4cccc(Cl)c4)s3)CC2)cc1.O=C(O)C(F)(F)F`, the Inhibition came out at 82% in assay [1], 6% in assay [2] and 50% in assay [3].
For `CCOC(=O)c1c(C)noc1Nc1ccc(OC)cc1`, the Inhibition was 99% in assay [1], 0% in assay [2] and 0% in assay [3].
Regarding `Fc1cccc(COc2ccc(Nc3ncnc4sc(C#CCNC5CCC5)cc34)cc2Cl)c1`, the values for the Inhibition in assay [1], in assay [2] and in assay [3] were 100%, 73% and 15%, respectively.
With `Cc1cc(=NN=Cc2ccccc2F)c2cccc(C)c2[nH]1`, the values for the Inhibition in assay [1], in assay [2] and in assay [3] were 100%, 14% and 7%, respectively.
For the compound `CC[C@H](C)CNC(=O)c1cncc(-c2ccc(CNCC3CNCCCO3)cc2)c1.O=C(O)C(F)(F)F` (some centres undefined), the Inhibition in assay [1] is reported as 100%; in assay [2] it was 0%; in assay [3], 0%.
As for `COc1ccc(C2C(C(=O)Nc3ccc(C)cc3Br)c3ccccc3C(=O)N2C)cc1` (centres undefined), the Inhibition in assay [1] was determined as 96%; in assay [2], 2%; in assay [3] it was 4%.
Turning to `O=C(O)C(F)(F)F.c1cc(-c2ccc(CN3CCCC3)cc2)cc(-c2nc3ccccc3[nH]2)c1`, the values for the Inhibition in assay [1], in assay [2] and in assay [3] were 100%, 52% and 25%, respectively.
With `O=C(c1cccc(-c2cccc(-c3nc4cc(C(F)(F)F)ccc4[nH]3)c2)c1)N1CCCCC1CN1CCC(O)C1` (centres undefined), the values for the Inhibition in assay [1], in assay [2] and in assay [3] were 91%, 100% and 51%, respectively.
As for `CN1CCC(N2CCN(Cc3ccc(-c4ccc(-c5nc6ccccc6[nH]5)s4)cc3)CC2)CC1.O=C(O)C(F)(F)F`, the results for the Inhibition in assay [1], in assay [2] and in assay [3] were 100%, 100% and 62%, respectively.
As to `CCc1ccc(N2C(=O)C3C(Cc4ccc(OC(C)(C)C)cc4)NC4(C(=O)N(Cc5ccccc5)c5ccc(F)cc54)C3C2=O)cc1` (centres undefined), the Inhibition is reported as 96% in assay [1], 49% in assay [2] and 9% in assay [3].
Regarding `N#Cc1ccc(N2CCN(Cc3cccc(-c4ccc(-c5nc6cc(C(F)(F)F)ccc6[nH]5)s4)c3)CC2)nc1.O=C(O)C(F)(F)F`, the figures for the Inhibition in assay [1], in assay [2] and in assay [3] were 96%, 52% and 31%, respectively.
For the compound `C=CCOC(=O)N1CCC(CNCc2cccc(-c3ccc(-c4nc5ccccc5[nH]4)s3)c2)C1.O=C(O)C(F)(F)F` (centres undefined), the values for the Inhibition in assay [1], in assay [2] and in assay [3] were 99%, 63% and 9%, respectively.
Consider `COc1ccc(Nc2ccnc3cc(-c4ccccn4)ccc23)cc1OC.Cl`, for which the Inhibition in assay [1] is on record as 91%; in assay [2], 26%; in assay [3], 14%.
Turning to `CC(=NNC(S)=NC(C)(C)C)c1ccccn1`, the figures for the Inhibition in assay [1], in assay [2] and in assay [3] were 99%, 100% and 63%, respectively.
For `OCC1CCN(Cc2cccc(C#Cc3cc4ncnc(Nc5ccc(OCc6cccc(F)c6)c(Cl)c5)c4s3)n2)CC1`, in that order: 99%, 95% and 41%.
Take `CCCCCCCCCCNCC(O)c1ccc(O)c(C(=O)OC)c1` (centres undefined): the figures for the Inhibition in assay [1], in assay [2] and in assay [3] were 97%, 97% and 3%, respectively.
On to `Oc1cc2c(cc1CN1CCN(Cc3cccs3)CC1)CCC2`, for which the Inhibition in assay [1] was found to be 99%; in assay [2] it was 91%; in assay [3], 10%.
For `c1ccc(COc2ccccc2COc2ccccc2-c2ccc3cccnc3n2)cc1`, in that order: 87%, 95% and 0%.
For `Cc1cc(C2NC(=O)c3ccccc3N2)c(C)n1-c1ccc2c(c1)OCO2` (centres undefined), in that order: 86%, 85% and 13%.
On to `Cc1ccoc1C(=O)Nc1cccc(-c2cccc(-c3nc4cc(C(F)(F)F)ccc4[nH]3)c2)c1`, for which the Inhibition in assay [1] was 98%; in assay [2] it was 37%; in assay [3], 39%.
Turning to `COc1c(Br)cc(Br)cc1C(C)=O`, the Inhibition is 95% in assay [1], 0% in assay [2] and 3% in assay [3].
`CC(C)CCNc1nc(NCCc2ccccc2)c2cc(O)ccc2n1`: the results for the Inhibition in assay [1], in assay [2] and in assay [3] were 100%, 97% and 6%, respectively.
On to `Nc1nc2c(ncn2OC[C@H]2COP(=O)([O-])CO2)c(=O)[nH]1.[Na+]`, for which the Inhibition stood at 92% in assay [1], 32% in assay [2] and 1% in assay [3].
The matching figures for `O=C(/C=C/c1ccc(C(F)(F)F)cc1)NCCCCCN1CCCN(C(=O)Nc2ccc(Cl)c(Cl)c2)CC1`: 100%, 17% and 89%.
With `O=C(Nc1cccc(CN2CCN(C(=O)c3cccs3)CC2)c1)c1cccs1.O=C(O)C(F)(F)F`, the Inhibition in assay [1] is recorded as 95%; in assay [2], 91%; in assay [3], 0%.
For `CSCCCN1CCC(O)(c2ccc3oc(C(=O)Nc4ccc5sc(C)nc5c4)cc3c2)CC1`, in that order: 100%, 69% and 10%.
As to `COc1cccc(NC(=O)[C@H](C)n2c(=O)[nH]c3ccccc3c2=O)c1`, the Inhibition turned out to be 100% in assay [1], 92% in assay [2] and 8% in assay [3].
Regarding `O=C(/C=C/C=C/c1ccccc1)NCCCCCN1CCC(c2c[nH]c3ccccc23)CC1`, the Inhibition came to 85% in assay [1], 7% in assay [2] and 28% in assay [3].
The matching figures for `O=C(NCc1ccc(F)cc1)c1ccc(N2CCN(c3ccncc3)CC2)cn1.O=C(O)C(F)(F)F`: 98%, 81% and 7%.
In the case of `CCCCc1ccccc1NS(=O)(=O)c1ccc(OC)c(N2CCNCC2)c1.Cl`, the Inhibition was found to be 91% in assay [1], 2% in assay [2] and 6% in assay [3].
As to `CC[C@H](C)CNC(=O)c1ccnc(-c2ccc(CNCCCc3ccccc3)cc2)c1.O=C(O)C(F)(F)F`, the Inhibition in assay [1] is listed as 100%; in assay [2], 84%; in assay [3], 17%.
For `COc1cccc(CC(=O)N2CCC(n3c(C)nc4ccc(C)cc43)CC2)c1`, in that order: 100%, 99% and 1%.
Consider `CC[C@H](NC(=O)c1c(CN2CCC(N3CCCCC3)CC2)c(-c2ccccc2)nc2cc(O)ccc12)c1ccccc1`, for which the Inhibition came out at 94% in assay [1], 13% in assay [2] and 15% in assay [3].
As for `CC(C)c1ccc(NC(=O)NC2CCN(CCCCCNC(=O)/C=C/c3ccc(Cl)c(Cl)c3)CC2)cc1`, the Inhibition was 100% in assay [1], 19% in assay [2] and 0% in assay [3].
